# Screen size: about 330,000 compounds; about 7,700 (2.3%) were called active. Another 26% or so got no clear call; they are omitted. For the sample, actives were picked, then their nearest neighbours and some compounds at random. Values without a mark were called inactive. Calls follow the shape of the dose curve; as a rule, active = well fitted inhibition curve with a large enough effect; inconclusive = small, poorly fitted or top-dose-only effect, or effect the other way; inactive = flat fitted curve, though single readings scatter.
# Test: qHTS screen for small molecules that inhibit ELG1-dependent DNA repair in human embryonic kidney (HEK293T) cells expressing luciferase-tagged ELG1; also: nearly all actives have a fitted effect of over 55% in size
# Details: HEK293T ELG1-luciferase reporter, luminescence, 16 h, DNA damage induced by 5-fluorouridine; series mostly up to 46.1 µM; activity change, negative = inhibition: at the top concentration
# How it was run: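 5-Fluorouridine DNA damage + compound/DMSO, 2,000 cells/well, 16 h, 37 °C/5% CO2. ONE-Glo, 30 min RT, luminescence. Readout = decrease in reporter signal.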
# % is scaled to controls: 0 for no effect and ±100 for the full control effect; potency is read from the fitted curve at half-maximal effect.
SMILES,"activity change, negative = inhibition",Potency
COc1ccccc1C(=O)Nc1ccc(NC(=O)c2ccco2)c(C)c1,5.61%,–
CN(CC(=O)Nc1c(Cl)cccc1Cl)C(=O)CC1OC(=O)c2ccccc21 (configuration not stated),10.4%,–
COc1ccc(CNC(=O)C(c2ccc(O)cc2)N(Cc2ccco2)C(=O)c2snc(C(N)=O)c2N)cc1 (configuration not stated),–,6.51 µM (active)
Cc1sc2ncnc(SCC(=O)Nc3ccc(CN4CCCC4)cc3)c2c1C,-2.86%,–
COc1cccc(OC)c1C(=O)OCC(=O)/C(C#N)=C(\C)N,9.16%,–
Cn1cc(C(=O)c2ccc(Cl)cc2Cl)cc1C(=O)NN,0.667%,–
O=C(COC(=O)c1ccccc1Cl)NC1CCCCCCC1,13.9%,–
COc1ccc(C)cc1NC(=O)CSc1nnc2ccc(-c3ccccn3)nn12,-10.6%,–
COC(=O)c1ccc(CN2C(=O)NC(c3ccccc3)(c3ccccc3)C2=O)o1,2.4%,–
CCC(C(=O)NCc1cccnc1)n1nc(C)c2sc3ccccc3c2c1=O (configuration not stated),-1.1%,–
CC(C)Cn1c(N)c(C(=O)NCc2cccs2)c2nc3ccccc3nc21,–,9.2 µM (active)
CCCNC(=O)Nc1ccccc1C(=O)Nc1ccc(OC)cc1,23.7%,–
CN(C)c1ccnc2sc3c(=O)n(Cc4ccccc4)cnc3c12,–,4.61 µM (active)
Cc1ccccc1NC(=O)Cc1nnc(SCC(=O)N2CCN(c3ccccc3)CC2)n1C,3.86%,–
CC(Sc1ccccc1F)C(=O)Nc1cccc(S(=O)(=O)N2CCOCC2)c1 (configuration not stated),2.08%,–
CNC[C@H](CC1CCCCC1)NC[C@H](NCCC1CCCC1)[C@H](C)O,16.8%,–
COc1cc(OC)cc(-c2sc3ccc(OC)cc3c2-c2ccc3cc[nH]c3c2)c1,0%,–
Cc1ccc(Cl)c(OCC(=O)N(C)CC(=O)Nc2ccc(N3CCOCC3)cc2)c1,-12.8%,–
O=C1C(Cc2ccc(O)cc2)NC(=S)N1Cc1ccccc1 (configuration not stated),2.47%,–
O=C(O)CCCn1c(=O)c2cccn2c2ccc(F)cc21,13.5%,–
CCN(CC)S(=O)(=O)c1cc(C(=O)Nc2cc(S(=O)(=O)N3CCOCC3)ccc2N2CCCC2)ccc1F,-9.98%,–
O=C(COC(=O)c1ccc([N+](=O)[O-])o1)NC12CC3CC(CC(C3)C1)C2,9.39%,–
COc1ccc(Cl)cc1NC(=O)CN(C)CC(=O)Nc1ccc2c(c1)OCO2,-25.5%,–
O=C(NCc1ccncc1)c1cccc(NS(=O)(=O)c2ccc(F)c(F)c2)c1,19.7%,–
C/C=C/c1ccc(OCC(=O)OCC(=O)Nc2c(C)nn(-c3ccccc3)c2C)c(OC)c1,12.9%,–
CN(C)S(=O)(=O)c1cccc(NC(=O)Cc2ccsc2)c1,-4.35%,–

SMILES,"activity change, negative = inhibition",Potency
CCCn1nc(C(=O)NNC(=O)CCOc2ccccc2OCC)c2ccccc2c1=O,-22.5%,–
COC(=O)c1ccc(CNC(=O)c2ccc(S(=O)(=O)N3CCCCCC3)cc2)cc1,-24.3%,–
CCCSc1ccc([C@H]2N[C@@](Cc3ccccc3)(C(=O)OC)[C@H]3C(=O)N(C)C(=O)[C@@H]23)cc1,-4.02%,–
CCc1nn(CC(=O)N2CCN(c3cc(C)ccc3C)CC2)c(=O)c2cc3occc3n12,9.86%,–
CNC(=O)c1ccsc1NC(=O)c1ccc(S(=O)(=O)N2CCc3ccccc32)cc1,–,18.4 µM (active)
O=C(NNS(=O)(=O)c1ccc([N+](=O)[O-])cc1)C1CCCCC1,-10.3%,–
CC1(C)Cc2c(sc(NC(=O)C(=O)NCC3CCCO3)c2C(=O)O)CO1 (configuration not stated),24.4%,–
CCCn1c(CCNc2nc(-c3ccc(OC)cc3)cs2)nc2ccccc21,-26%,–
CCOc1ccccc1Nc1nnc(SCC(=O)NCC2CCCO2)s1 (configuration not stated),-7.85%,–
O=C(C(NS(=O)(=O)c1cccc2nsnc12)c1ccccc1)N1CCN(c2ccccc2)CC1 (configuration not stated),–,16.4 µM (active)
CCOc1ccc(NC(=O)COc2ccc(C(=O)N3CCC(C(N)=O)CC3)cc2OC)cc1,0.553%,–
COc1ccc(-c2nnc(NC(=O)CS(=O)(=O)c3ccc(Cl)cc3)o2)c(OC)c1,1.46%,–
CCOC(=O)c1nc(Nc2ccc(C(=O)OC)cc2)c2ccccc2n1,–,4.11 µM (active)
COC(=O)c1ccc2c(=O)n(CCN3CCOCC3)c(SCC(=O)Nc3cccc(OC)c3)nc2c1,-4.3%,–
CC1Cc2ccccc2N1C(=O)CSc1nnc(-c2ccc(S(=O)(=O)N3CCCCC3)cc2)o1 (configuration not stated),-1.63%,–
C=CC(COCc1ccccc1)N(CC(=O)OC)S(=O)(=O)c1cc(Br)ccc1OC (configuration not stated),-2.49%,–
CCC(=O)c1cc(F)ccc1OCC(=O)Nc1ccc2c(c1)OCCO2,-13.3%,–
COc1cccc(N(CC(=O)Nc2cccc(F)c2)S(C)(=O)=O)c1,0.188%,–
Cc1cccn2c(CNCC(C)Oc3cccnc3)c(C(=O)N3CCOCC3)nc12 (configuration not stated),17.3%,–
O=c1[nH]c(NCCO)nnc1Cc1ccc(Cl)cc1,-2.82%,–
COc1ccc(CN(C)C(=O)Cc2c[nH]c3ccccc23)c(OC)c1OC,-12.6%,–
COc1ccc(CC(NC(C)=O)C(=O)NC2CCN(C(=O)c3ccc(OC)c(OC)c3)CC2)cc1OC (configuration not stated),2.36%,–
COc1ccc(NS(=O)(=O)c2ccc(C)c(C(=O)NCC(c3cccs3)N3CCOCC3)c2)cc1 (configuration not stated),8.71%,–
CCc1cc2c(NC(Cc3ccccc3)C(=O)O)ncnc2s1 (configuration not stated),2.07%,–
COc1cccc(CCNC(=O)c2cccc(NC(=O)C3=C(C)OCCS3)c2)c1,–,20.6 µM (active)
Cc1nc2ccccc2c(=O)n1-c1ccc(F)c(NC(=O)c2cccs2)c1,-29.9%,–

SMILES,"activity change, negative = inhibition",Potency
CCOC(=O)c1cccc(NC(=O)C2CCCN(S(=O)(=O)c3cnc[nH]3)C2)c1 (configuration not stated),-6.55%,–
Clc1ccc(C[n+]2cc(-c3ccccc3)n3c2CCC3)cc1,–,2.91 µM (active)
COc1ccc(-c2[nH]nc3c2C(c2ccncc2)C(C#N)=C(N)O3)cc1 (configuration not stated),0.962%,–
CCOC(=O)N1CCN(Cc2nnc(-c3ccccc3Cl)o2)CC1,8.04%,–
O=C1/C(=C\c2cccnc2)CN(Cc2ccccc2)C/C1=C\c1cccnc1,–,3.66 µM (active)
O=C(c1cccs1)N(Cc1cc2ccccc2[nH]c1=O)CC1CCCO1 (configuration not stated),18.7%,–
c1ccc(-n2nnnc2-c2cccnc2)cc1,-4.14%,–
O=C(Nc1cccc(Cl)c1N1CCOCC1)c1cccnc1,-3.8%,–
COc1ccc(-n2cnnc2SCC(=O)Nc2cccc(S(N)(=O)=O)c2)cc1,-5.02%,–
Cc1ccc(-c2c[n+](CC(=O)Nc3ccccc3)c3n2CCC3)cc1,-7.46%,–
CCC(C)(C)n1nnnc1C(c1cccs1)N1CCN(c2nc3ccccc3s2)CC1 (configuration not stated),–,20.6 µM (active)
Nc1ncnc2c1ncn2[C@@H]1O[C@H](CNCc2cccn2-c2nccs2)[C@@H](O)[C@H]1O,17.2%,–
OC(CN=c1sc2ccccc2n1CC(O)COc1ccccc1)COc1ccccc1 (configuration not stated),–,20.6 µM (active)
Cc1cccc(N(Cc2ccccc2)C(=O)c2cc(S(=O)(=O)N3CCOCC3)ccc2F)c1,-24.2%,–
Cc1cccc(C)c1Nc1nnc(SCC(=O)NCCCN2CCCC2=O)s1,-6.62%,–
NC(=O)c1nsc(C(=O)N(CC(=O)NCc2ccc(F)cc2)Cc2ccco2)c1N,11.5%,–
CC(=O)Nc1ccc(C(=O)Nc2cccc(S(=O)(=O)NC3=NCCC3)c2)cc1,1.78%,–
Cc1nn(Cc2ccccc2)c(C)c1CNC(=O)c1ccc(F)c(S(=O)(=O)N2CCOCC2)c1,-0.807%,–
COc1ccc(CCN2C(=O)C(C)=C(C)C2=O)cc1OC,6.36%,–
O=C(C1CCC(=O)N(C2CC2)C1)N1CCN(c2ccc(Cl)cc2)CC1 (configuration not stated),-8.35%,–
Nc1nc(-c2sc3nc4c(cc3c2N)CCCC4)nc(N2CCOCC2)n1,–,6.51 µM (active)
COc1cc(OC)cc(C(=O)NC2CCN(C(=O)N3c4ccccc4Sc4ccccc43)CC2)c1,–,13 µM (active)
Cc1c(Cl)c([N+](=O)[O-])nn1CCCC(=O)Nc1cc(Cl)ccc1Cl,1.54%,–
Cc1ccc(CC(=O)N(C)CC(=O)N(CC(C)C)c2c(N)n(CC(C)C)c(=O)[nH]c2=O)cc1C,5.07%,–
COc1ccc(CCNc2nc(C)cc(C)n2)cc1OC,-0.316%,–
COc1ccc2nc(Nc3nc4ccc(NC(C)=O)cc4s3)sc2c1,14.9%,–

SMILES,"activity change, negative = inhibition",Potency
CC1CCCC(NC(=O)c2cc(S(=O)(=O)N3CCCCC3)ccc2Cl)C1C (configuration not stated),9.38%,–
COc1ccc(S(=O)(=O)/N=C2\C=C(NS(=O)(=O)c3ccccc3)C(=O)c3ccccc32)cc1,–,23.1 µM (active)
Cc1ccc(C)c(S(=O)(=O)n2cnc3ccccc32)c1,8.47%,–
COc1ccc(CNC(=O)COC(=O)c2sccc2C)cc1OC,10.7%,–
COc1ccc2nc(Nc3nc(-c4cc5ccccc5oc4=O)cs3)sc2c1,–,3.66 µM (active)
CCN(CC(=O)NCCc1ccccc1)S(=O)(=O)c1ccccc1,6.38%,–
Cc1nc2ccccc2c(=O)n1Cc1ccc([N+](=O)[O-])cc1,3.4%,–
COc1ccccc1NC(=O)C1=C(C)Nc2nc3ccccc3n2C1c1cccs1 (configuration not stated),–,9.2 µM (active)
CN(c1ccccc1)S(=O)(=O)c1ccc(Cl)c(C(=O)OCC(N)=O)c1,-2.61%,–
CC1CCCCN1S(=O)(=O)c1ccc(S(=O)(=O)N(CC(=O)Nc2ccccc2)Cc2cccs2)cc1 (configuration not stated),–,18.4 µM (active)
Cc1onc(-c2ccc(Cl)cc2)c1-c1ccnn1S(=O)(=O)c1ccc(Cl)cc1,–,14.6 µM (active)
CN(CCc1ccccc1)C(=O)c1cccc(NC(=O)Cc2ccc([N+](=O)[O-])cc2)c1,–,13 µM (active)
CC1CN(C(=O)c2ccc([N+](=O)[O-])s2)CC(C)O1 (configuration not stated),0.0014%,–
O=C(COC(=O)c1ccccn1)NNC(=O)c1ccc(Br)cc1,14.1%,–
Cc1nc2ccccc2c2oc(C(=O)NCC3CCCO3)cc12 (configuration not stated),–,20.6 µM (active)
Cc1cc(C)cc(NC(=O)C2CCCN(S(=O)(=O)c3ccc4[nH]c(=O)ccc4c3)C2)c1 (configuration not stated),-7.94%,–
O=C(CSc1nnc(-c2cccs2)n1-c1ccccc1)NCc1ccco1,-7.53%,–
CCN1C(=O)[C@@H]2[C@@H](c3ccc(-c4ccc(OC)cc4)c(OC)c3)N3CCC[C@@]3(C(=O)OC)[C@@H]2C1=O,9.25%,–
CCn1nc(C(=O)Nc2ccc(N3CCOCC3)cc2)c2ccccc2c1=O,-3.51%,–
CCC(=O)Nc1ccccc1N1CCN(S(C)(=O)=O)CC1,8.38%,–
CC(C)n1ncc2c(C(=O)NCc3ccccc3CN(C)C)cc(C3CC3)nc21,-11.2%,–
COc1ccc(C(=O)Nc2ccc(S(=O)(=O)Nc3onc(C)c3C)cc2)cc1OC,4.09%,–
O=C(Nc1ccccc1Cl)/C(Cl)=C(\Cl)S(=O)c1ccccc1 (configuration not stated),–,9.2 µM (active)
CCCCCN(C(=O)CCC(=O)OCCOc1ccc(OC)cc1)c1c(N)n(CCCC)c(=O)[nH]c1=O,-22.2%,–
